# ± gives the standard deviation. Whole data set: some 8,200 sequences, median “pre-steady-state target cleavage rate” near 0.024, cut for the highest 2% near 1.3. For the sample, the highest values were picked, then their nearest neighbours and some sequences at random.
# Test system: MIWI (PIWIL1) piRISC loaded with L1MC piRNA (30 nt)
# Test: pre-steady-state target cleavage rate (min^-1); MIWI and MILI are mouse PIWI proteins and EfPiwi is from a freshwater sponge; tags in brackets are library labels; higher = faster piRNA-guided slicing of the target
# Conditions: guide: L1MC piRNA 5'p-UAACUAAAUACUAUGCAAGCUGUAGGUCCU
# Procedure: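 Cleave-'n-Seq: a library of target RNAs (target site embedded in constant flanks, ACAGCATTCCGCGTTAGTGATATCCG... 5' flank; DNA-blocked outside the site) at 0.1 nM was incubated with 1 nM active mouse MILI or MIWI piRISC (synthetic 5'-monophosphorylated piRNA guide) with or without 500 nM mouse GTSF1 at 33 °C for 1 min to 16 h. Uncleaved targets were sequenced and normalised to non-target controls, and the pooled three trials were fitted to a burst-and-steady-state model to give the pre-steady-state cleavage rate (min^-1; k3 is constrained to at most 1e-4). Sequence is the target site only; target names encode pairing extent (gX:gY) and contiguous / 1-mismatch / 2-mismatch / bulge geometry. Fits with R² ≤ 0 are excluded.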
# [1] = auxiliary factor: 500 nM mouse GTSF1
# [2] = auxiliary factor: none (no GTSF1)
Sequence,pre-steady-state target cleavage rate [1],pre-steady-state target cleavage rate [2]
UCCUGGAACAGCUACCAUAGUAUUUAGUAA,0.0979 ± 0.017,–
UCCUGGUACAGGUUGCAUAGUAUUUACUUA,0.125 ± 0.035,0.00733 ± 0.003
AGGAGCUACAGCUUGCUUAGUAUUUAGUUA,1.3 ± 0.061,0.0523 ± 0.011
UCGACCUACAGCUUGCGAUAGUAUUUAGUUA,0.0797 ± 0.02,–
UCCUGGAUGUGCUUGCUUAGUAUUUAGUAA,0.0383 ± 0.008,0.0104 ± 0.0033
UCCUGGAUCAACUUGCAUAGUAUUUAGUUA,1.01 ± 0.051,0.0248 ± 0.0054
UGGUCCUACAGCUUGCAUAGUAUUUUGUUA,0.679 ± 0.03,0.0592 ± 0.011
UCGCCCUACAGCUUGCAUAGUAUUUAGUUA,1.32 ± 0.055,0.0692 ± 0.011
AGUGACCUACAGCUUGCAUAGUAUUUAGUUA,1.38 ± 0.056,0.0885 ± 0.015
UCCUCCCACAGCUUGCAUAGUAUUUAGUUA,1.15 ± 0.04,0.0641 ± 0.012
AGGACGUACAGCUUGGAUAGUAUUUAGUUA,1.36 ± 0.067,0.0579 ± 0.0083
UCCUGGAUGUGCUUGCAUAGUAAUUAGUUA,0.0816 ± 0.011,0.0162 ± 0.0045
AGGACCAACAGCUUGCUUAGUAUUUAGUUA,1.31 ± 0.066,0.0459 ± 0.0084
UCCUCCUACAGCUUGCGAUAGUAUUUAGUUA,0.0601 ± 0.018,–
UCCUGGAACAGCUUGCAUAGUUUUUAGUAA,0.191 ± 0.025,0.0332 ± 0.01
AGGACCUACAGCAUGCUUAGUAUUUAGUUA,0.977 ± 0.058,0.0155 ± 0.0029
UCCUGGAUCAGCUUGCUAAGUAUUUAGUAA,0.00706 ± 0.004,–
UCCUGGAAACAGCUUGCAUAGUAUUUAGUUA,1.34 ± 0.051,0.0675 ± 0.012
UCCUGGAUGUCCUUGCAUAGUAUAUUGUUA,0.00947 ± 0.0039,–

Sequence,pre-steady-state target cleavage rate [1],pre-steady-state target cleavage rate [2]
UCGACCUACGGCUUGCAUAGUAUUUAGUUA,1.35 ± 0.053,0.069 ± 0.011
AGGUGGUACAGCUUGCAUAGUAUUUAGUUA,1.36 ± 0.057,0.0811 ± 0.015
UGGACCUACAGCUUGGAUAGUAUUUAGUAA,0.851 ± 0.062,0.0355 ± 0.006
UGGAGCUACAGCUUGGAUAGUAUUUAGUUA,1.11 ± 0.083,0.0533 ± 0.0083
UCCUGCUACAGCAUGCAUAGUAUUUAGUUA,1.21 ± 0.086,0.0207 ± 0.0053
UCCUGGUACAGCUUGCAAAGUAUUAAGUUA,0.35 ± 0.049,0.0147 ± 0.0043
UCCACCUACAGCUCGCAUAGUAUUUAGUUA,1.11 ± 0.043,0.0579 ± 0.012
UCCUGGAACAUGCUUGCAUAGUAUUUAGUUA,0.696 ± 0.028,0.0566 ± 0.011
UCCUCCUACAGCUUGCAUAGUUUUUAGAUA,0.228 ± 0.036,0.00676 ± 0.0025
UCGACCUACAGCUUGAAUAGUAUUUAGUUA,1.48 ± 0.05,0.0397 ± 0.0067
AGGACCUACAGCUUGACAUAGUAUUUAGUUA,1.07 ± 0.093,0.0105 ± 0.0047
UCCUGGAACAGCUGGCAUAGUAUUUAGUUA,0.759 ± 0.038,0.0271 ± 0.0057
UCGAUCUACAGCUUGCAUAGUAUUUAGUUA,1.61 ± 0.05,0.072 ± 0.013
UCCACCUACACCUUGCAUAGUUUUUAGUUA,0.249 ± 0.032,0.0171 ± 0.0033
UCCACCUACAGCUUGCAUAGUACUUUAGUUA,0.447 ± 0.035,0.00964 ± 0.0027
AGGACCUUGUGCUUGCAUAGUAUUUAGUUA,0.869 ± 0.046,0.0654 ± 0.012
AGGCACCUACAGCUUGCAUAGUAUUUAGUUA,2.18 ± 0.8,2.2 ± 1.8
UCCAACCUACAGCUUGCAUAGUAUUUAGUUA,1.05 ± 0.037,0.055 ± 0.0073

# Source: the supplement of paper PMC10338343
